DUSP3 inh = blocks human VHR1 dual specificity phosphatase. P51452. recombinant VHR phosphatase, pNPP absorbance. inhibition, % at 13.3 µM. 0.52% of 290,000 active. AID 1654; in the data active means inhibition above about 50%
Target sequence (P51452 whole entry, looked up): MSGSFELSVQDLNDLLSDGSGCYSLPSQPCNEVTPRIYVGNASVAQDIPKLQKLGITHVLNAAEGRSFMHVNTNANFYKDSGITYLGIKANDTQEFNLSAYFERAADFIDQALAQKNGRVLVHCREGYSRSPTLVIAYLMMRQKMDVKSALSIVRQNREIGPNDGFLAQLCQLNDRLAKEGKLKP
RecA intein inh = inhibitors of M. tuberculosis RecA intein splicing; inhibition, % (concentration not given with the values); 0.75% of 290,000 active; AID 2221; cell-free RecA intein splicing, fluorescence; P9WHJ3; in the data active means inhibition above about 30%;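 further: 0% = vehicle wells and 100% = reference inhibitor control wells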
3CLpro inhibitor = SARS-CoV 3CLpro protease inhibition; 0.14% of 290,000 active; inhibition, % at 6 µM; recombinant SARS-CoV 3CLpro, quenched FRET peptide cleavage; in the data active means inhibition above about 12%
CCHF vOTU inh = CCHFV vOTU protease inhibition. inhibition, % at 11.5 µM. Pep-AMC fluorescence. AID 651958. 0.55% of 370,000 active; further: 0% = vehicle wells with enzyme and 100% = no enzyme wells
GDH-TPI counter = counter-screen for M. tuberculosis FBA inhibitors: GDH-TPI coupled enzymes; 1.2% of 360,000 active; AID 588335; inhibition, % at 4.8 µM; GDH-TPI coupled enzyme counterscreen, NADH absorbance;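 further: 0% = DMSO wells and 100% = wells lacking the enzyme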
Mtb FBA inh = Mtb fructose-bisphosphate aldolase inhibition; P9WQA3; purified M. tuberculosis FBA, fluorescence read-out; inhibition, % at 1 µM; 2.3% of 360,000 active; in the data active means inhibition above about 27%;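 further: 0% = vehicle and 100% = reference inhibitor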
Target sequence (P9WQA3 whole entry, looked up): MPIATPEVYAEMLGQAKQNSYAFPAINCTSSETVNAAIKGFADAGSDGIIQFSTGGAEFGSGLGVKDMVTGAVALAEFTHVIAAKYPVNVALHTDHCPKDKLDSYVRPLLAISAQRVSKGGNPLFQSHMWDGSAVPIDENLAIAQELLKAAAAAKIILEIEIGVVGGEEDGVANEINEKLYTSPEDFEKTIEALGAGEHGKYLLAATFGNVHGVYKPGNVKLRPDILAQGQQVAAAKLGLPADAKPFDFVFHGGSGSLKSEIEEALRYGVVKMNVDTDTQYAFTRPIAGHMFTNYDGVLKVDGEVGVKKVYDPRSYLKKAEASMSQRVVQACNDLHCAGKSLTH
Active calls of the source: *; i = inactive; . = not tested or not shown; + = active, no number. Hits are enriched below; roughly 4.7% of the tested compounds scored in any of these assays. Unless noted, no stated cut-off is given here; in the data, active means inhibition above about 30%; inactive means the rest.

SMILES	DUSP3 inh	RecA intein inh	3CLpro inhibitor	CCHF vOTU inh	GDH-TPI counter	Mtb FBA inh
Cc1cccc(Nc2nc(NCCCN3CCOCC3)nc(N)c2[N+](=O)[O-])c1	0	-1	4	21	64*	-5
CCCn1cc(C(=O)Nc2ccc(Oc3cccnc3)cc2)c2ccccc21	.	.	.	5	.	.
Cc1cccc(C2=NN(c3ccccc3)[C@@H](C(=O)N3CCOC3=O)[C@@H]2c2ccccc2)c1	.	.	.	8	11	9
COCCCNC(=O)C1CCN(S(=O)(=O)c2c(C)noc2/C=C\c2ccc(OC)cc2)CC1	6	.	10	2	39*	-1
O=C(NCCc1ccccc1)OCc1cn(Cc2ccccc2Cl)nn1	.	.	.	-5	.	.
CCC(C)NC(=O)NCc1ccccc1F (stereo unspecified)	56*	-1	0	-10	-1	1
N#Cc1ccc(/C=N/NC(=S)Nc2ccc(S(=O)(=O)N3CCOCC3)cc2)cc1	23	1	-1	9	40*	0
COc1cc(/C=C/C2=NNC(=O)CC2)cc(OC)c1OC	7	5	-2	10	45*	8
COc1cc(/C=N\NC(=O)CNC(=O)C2COc3ccccc3O2)ccc1O (stereo unspecified)	-11	-1	0	2	24	1
COc1ccccc1Oc1ccnc2cc(Cl)ccc12	58*	.	-1	15	-3	5
COc1cc(/C=N/NC(=O)c2ccc(C)nc2)cc([N+](=O)[O-])c1O	11	-1	1	13	24	-14
O=C(N/N=C/c1ccc(N2CCOCC2)s1)c1ccc(NS(=O)(=O)c2cccs2)cc1	27	-43	6	5	45*	0
CC(C)n1c(-c2ccc(N(C)C)cc2)nc2ccccc21	28	.	0	-40	11	185*
CCOc1ccc(C2OC34CCCCC3C(C#N)(C#N)C2(C#N)C(=N)O4)cc1OC (stereo unspecified)	-2	-304	-2	.	-3	75*
Cn1c2ccccc2c(=O)c2ccc(C#CC3(O)CCCCC3)cc21	-7	i	1	-42	12	171*
Cc1ccc(NC(=O)c2ccc(CS(=O)(=O)Cc3ccccc3C)o2)cc1C	.	.	.	3	.	.
Cc1c(-n2c(SCC(=O)C(C)(C)C)nc3ccccc3c2=O)c(=O)n(-c2ccccc2)n1C	13	0	3	-8	8	145*
Cn1nc(C(=O)NNC(=O)C(CCC(N)=O)NS(=O)(=O)c2ccc(Cl)cc2)c2ccccc2c1=O (stereo unspecified)	.	.	.	5	-3	1
CC1CCCN(CCCNC(=O)c2ccc(CS(=O)(=O)c3c(Cl)cccc3Cl)o2)C1 (stereo unspecified)	56*	0	-2	5	-4	2
O=C(c1ccco1)N1N=C(c2ccccc2O)CC1c1cccs1 (stereo unspecified)	.	.	.	5	20	-4
Cc1ccccc1-c1csc(C(C)(O)c2ccc(F)c(F)c2)n1 (stereo unspecified)	.	.	.	8	5	-3
CCOc1cc(/C=C(\C#N)C(=O)Nc2cccc(C(=O)O)c2)ccc1OCc1ccc(Br)cc1	53*	6	5	-20	2	-6
CC(=O)N1CCN(C(=O)c2ccc(CNC(=O)c3cccc(Br)c3)cc2)CC1	.	.	.	0	.	.
O=c1c(Cc2ccc(Cl)cc2)c(O)ccn1Cc1cccs1	50*	0	3	7	1	5
Cn1c(=O)c2[nH]c(NN=Cc3ccc(Br)cc3)nc2n(C)c1=O	.	.	.	4	28	-2
SMILES	DUSP3 inh	RecA intein inh	3CLpro inhibitor	CCHF vOTU inh	GDH-TPI counter	Mtb FBA inh
O=C(NCc1ccco1)c1nc2c(nnn2Cc2cccc(Cl)c2)c(=O)[nH]1	21	1	-2	21	8	0
Cc1c(CC(=O)NC(C)C)c(=O)oc2cc3c(cc12)CCC(C)(C)O3	16	1	4	-172	22	+
O=C1c2ccccc2C(c2nnnn2Cc2ccccc2)N1Cc1cccc(F)c1 (stereo unspecified)	.	.	.	5	.	.
O=C(NCc1ccco1)Nc1ccc([N+](=O)[O-])cc1	-8	.	1	-6	10	-10
O=C(CSc1cccc2cccnc12)N/N=C/c1ccc(F)cc1	2	-8	-3	-21	12	16
COC(=O)c1ccc(Oc2c(C)oc3c(CN4CCN(C)CC4)c(O)ccc3c2=O)cc1	-18	-4	-4	-236	22	+
COc1ccc(Cc2nnc(SCC(=O)Nc3cc(Cl)ccc3C)[nH]c2=O)cc1	.	-3	.	4	9	-3
COc1ccc(NC(=O)C2CCCN2S(=O)(=O)c2cccc3nsnc23)c(OC)c1 (stereo unspecified)	60*	3	-1	.	9	3
C(=C\c1nnc(-c2cccs2)o1)/c1ccccc1	23	-2	-1	1	51*	18
CC(C)(C)N1C(=O)c2ccccc2NC(=O)C1C(=O)NCc1ccco1 (stereo unspecified)	.	.	.	2	.	.
Cc1cc(C)c(-c2csc(NC(=O)/C=C/c3cccs3)n2)c(C)c1	53*	4	-1	17	22	4
Cc1cc(C)c(C#N)c(Sc2ccc(N)cc2)n1	4	-11	1	7	-3	-3
CCCC1(CCC)NC(=O)N(CC(=O)N2CCc3ccccc32)C1=O	.	.	.	25	0	0
CCCCN(C(=O)c1ccc(S(=O)(=O)N2CCC(C)CC2)cc1)C1CCS(=O)(=O)C1 (stereo unspecified)	.	1	.	14	5	2
COC(=O)[C@@]1(Cc2ccc(F)cc2)[C@H]2c3cc(C(=O)N(C)C)n(CCF)c3C[C@H]2CN1C(=O)c1ccccc1	.	.	.	1	.	.
CC(O)CNc1cc(N)c([N+](=O)[O-])cc1[N+](=O)[O-] (stereo unspecified)	8	0	-2	5	43*	-5
OCCOCCN1CCN(C2=Nc3ccccc3Sc3ccccc32)CC1	13	-1	-2	1	17	2
C/C(=N\NC(=O)c1ccccc1O)c1c(O)n(C2CCCCC2)c(=O)[nH]c1=O	-25	15	4	24	46*	2
O=C(Nc1nc2ccccc2n1CCN1CCOCC1)c1cn(-c2ccccc2)nc1-c1ccccc1	-4	19	1	14	42*	1
CCOCc1nnc(NC(=O)C2CC(=O)N(CCc3ccc(F)cc3)C2)s1 (stereo unspecified)	29	2	3	3	-5	-4
Nc1ccc2c(C(F)(F)F)cc(=O)oc2c1	29	-402	-7	-186	16	63*
Cc1ccc(NC(=O)c2ccccc2)cc1	30	2	0	-6	-2	-2
CCC(C)N(C(=O)Cn1nc(Cc2ccncc2)c2ccccc2c1=O)C(C)CC (stereo unspecified)	.	.	.	0	.	.
O=C(Cc1nc2ccccc2[nH]1)c1ccc(Br)cc1	5	-51	-5	-5	32*	2
CC1CCC(NC(=O)CCN2C(=O)C3CC=CCC3C2=O)CC1 (stereo unspecified)	.	.	.	21	2	0
SMILES	DUSP3 inh	RecA intein inh	3CLpro inhibitor	CCHF vOTU inh	GDH-TPI counter	Mtb FBA inh
N#C/C(=C\c1c(N2CCOCC2)nc2ccccn2c1=O)C(=O)NC1CCS(=O)(=O)C1 (stereo unspecified)	22	i	0	-125	13	+
Cc1nccc(-c2sc(-c3cccs3)nc2C)n1	27	-64	1	-246	26	+
COc1cc(C(=O)Nc2ccc(OCC(=O)N3CCOCC3)cc2C)cc(OC)c1OC	30	.	-8	0	11	1
Cc1ccc(N2CC(C(=O)NC(C)CCc3ccccc3)CC2=O)cc1 (stereo unspecified)	53*	-2	-3	5	0	2
NS(=O)(=O)c1ccc(CNC(=S)Nc2cc(S(=O)(=O)N3CCOCC3)ccc2Cl)cc1	.	.	.	-6	-3	6
CC(C)CN(C(=O)COC(=O)c1cccc2ccccc12)c1c(N)n(Cc2ccccc2)c(=O)[nH]c1=O	.	-1	.	-9	12	0
Cc1cccc(NC(=O)C(=O)NNC(=O)c2ccc(C(C)(C)C)cc2)c1	52*	1	1	-12	13	-2
Cc1sc2nc(COC(=O)CNC(=O)c3cc(F)ccc3F)[nH]c(=O)c2c1C	.	.	.	0	.	.
Cc1ccccc1N(C(=O)Cc1ccsc1)C(C(=O)NC1CCCCC1)c1ccc(F)cc1 (stereo unspecified)	56*	0	-1	-13	6	0

Bioassay records: PubChem BioAssay, several laboratories
